Compounds with a hit are over-represented: about 11% of the library has one in this group of screens.
NPR1 antag = human Npr1 receptor antagonism; P16066; HEK293 hNpr1 GloSensor cGMP, ANP-stimulated luminescence; Potency, µM (titrated, usually from 46.3 µM), for the others: at the top dose activity change, negative = inhibition, usual class: inhibitors; hit rate 1.6% among 76,000; AID 1347048; calls by dose curve; further: on the % scale 0 is the no-effect control and ±100 the full control effect; nearly all actives have a fitted effect of over 60% in size
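HEK293 cells stably expressing human Npr1 and cGMP GloSensor pGS-40F, loaded 2 h with 2% GloSensor reagent, given compound 30 min at room temperature. Luminescence read before and 20 min after 0.1 nM hNppA.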
NIH3T3 tox = kills NIH 3T3 cells; hit rate 4.3% among 94,000; Potency, µM (top dose mostly 96.7 µM), inactives show at the highest dose activity change, negative = cytotoxicity, most hits filed as inhibitors; AID 1345082; NIH 3T3 viability, CellTiter-Glo ATP luminescence, 48-72 h; further: on the % scale 0 is the no-effect control and ±100 the full control effect; nearly all actives have a fitted effect of over 55% in size
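Cytotoxicity is measured as loss of cellular ATP: NIH 3T3 cells (400/well) are exposed to compound for 48 or 72 hr at 37 °C, then CellTiter-Glo luminescence is imaged after 10 min at room temperature.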
FLuc inh = inhibitors of firefly (Photinus pyralis) luciferase; purified P. pyralis luciferase, luminescence, biochemical; AID 1347043; Potency, µM (series often up to 115 µM), hits mostly inhibitors; hit rate 2.5% among 76,000; further: on the % scale 0 is the no-effect control and ±100 the full control effect; nearly all actives have a fitted effect of over 65% in size
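Purified 10nM P. pyralis luciferase with 10uM D-luciferin and 10uM ATP in 50mM Tris acetate pH 7.5, 10mM Mg acetate, 0.01% Tween-20, 0.05% BSA. qHTS titration; luminescence read by CCD imager.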
HEK293 tox = cytotoxic compounds in HEK 293 cells; HEK 293 viability, ATP luminescence (CellTiter-Glo), 48-72 h; Potency, µM (series often up to 115 µM), for the others: top-dose activity change, negative = cytotoxicity, most hits filed as inhibitors; hit rate 6.6% among 94,000; AID 1345083; further: on the % scale 0 is the no-effect control and ±100 the full control effect; nearly all actives have a fitted effect of over 60% in size
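CellTiter-Glo luminescence (cellular ATP) was read after 48 or 72 hr of compound exposure at 37 degree Celsius. Cells were HEK 293 plated at 250 cells/well.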
NPR1 antag cnf = hNpr1 antagonism, confirmation assay; shares compounds with NPR1 antag; HEK293 hNpr1 cGMP GloSensor luminescence, ANP-stimulated; Potency, µM (series often up to 57.6 µM), for inactives: top-dose activity change, negative = inhibition, usual class: inhibitors; hit rate 76% among 1,400; calls by dose curve; further: nearly all actives have a fitted effect of over 70% in size
Npr2 selectivity = antagonizes human Npr2, subtype selectivity check; HEK293 hNpr2 GloSensor cGMP luminescence, CNP-stimulated; Potency, µM (series often up to 57.6 µM), without a hit: at the top dose activity change, negative = inhibition, actives largely listed as inhibitors; AID 1347046; shares compounds with NPR1 antag; hit rate 67% among 1,400; calls by dose curve; further: nearly all actives have a fitted effect of over 70% in size
FLuc inh counter = counter-screen for Npr1 antagonists: firefly luciferase inhibitors; shares compounds with NPR1 antag; purified FLuc enzyme, luminescence, Km substrate; Potency, µM (series often up to 57.6 µM), for inactives: at the top dose activity change, negative = inhibition, hits mostly inhibitors; AID 1347047; hit rate 0.7% among 1,400; further: 0% is about no effect
GloSensor cGMP = control cell line activity, Npr1 antagonist counter-screen; HEK293 GloSensor cGMP, SNP-stimulated, luminescence; hit rate 69% among 1,400; Potency, µM (titrated, usually from 57.6 µM), without a hit: at the top dose activity change, negative = inhibition, most hits filed as inhibitors; shares compounds with NPR1 antag; calls by dose curve; further: on the % scale 0 is the no-effect control and ±100 the full control effect; nearly all actives have a fitted effect of over 70% in size
Active calls of the source: *; i = inactive; u = inconclusive; x = no result shown; [ ] = another dose, or the depositor's remark. Unless noted, the call rests on the fitted dose curve; in most records, active means well fitted curve in the direction sought with a large enough effect; inconclusive means small, poorly fitted or top-dose-only effect, or another doubt; inactive means no such curve, though single readings can be large; an effect the other way counts as inactive or inconclusive. Potency means the concentration at half of the fitted maximal effect.

SMILES	NPR1 antag	NIH3T3 tox	FLuc inh	HEK293 tox	NPR1 antag cnf	Npr2 selectivity	FLuc inh counter	GloSensor cGMP
O=C(NCc1ccc(N2CCCC2)cc1)C1CCCN(c2cnn(Cc3ccccc3)c(=O)c2)C1 (centres undefined)	u	u	i	u	u	u	-2%	u
O=C(Cc1ccc(F)cc1)N1CCC(Cc2nc(-c3ccc(F)cc3)no2)CC1	13µM*	u	i	u	14µM*	14µM*	3%	11µM*
CCOc1ccc2c(n1)CCN(C(=O)Cc1ccc(C)cc1)C2	-1%	u	i	u	x	x	x	x
CCOC(=O)[C@H]1C[C@]2(CCCCN(C)C2=O)N(C(=O)c2cccs2)[C@H]1c1ccco1	x	u	x	-19%	x	x	x	x
O=C(CCCc1c[nH]c2ccccc12)N1CCC(c2noc(COc3ccc(F)cc3)n2)CC1	11µM*	u	i	u	22µM*	24µM*	3%	17µM*
CN(Cc1nc(Cc2ccccc2Cl)no1)Cc1cccc2cnccc12	14µM*	u	i	u	11µM*	12µM*	0%	11µM*
c1csc(-c2nc3nccc(-c4ccncc4)n3n2)c1	3%	-14%	i	-4%	x	x	x	x
Fc1cc(F)cc(Cc2nc3nccc(-c4ccccc4)n3n2)c1	-1%	-30%	i	u	x	x	x	x
O=C(CCc1ccc(-c2cccs2)o1)NC[C@@H]1C[C@H](F)CN1	-9%	-17%	i	u	x	x	x	x
CC(C)N1C(=O)CO[C@H]2CCN(Cc3ccccc3Cl)CC[C@@H]21	2.8µM*	u	i	u	7.9µM*	11µM*	3%[86.2 µM]	6.3µM*
O=C(C1CC1)N1CCC(n2cc(-c3nc(-c4ccccc4)no3)nn2)CC1	u	u	i	u	u	u	-22%	u
CC(C)(C)C(=O)N1CCCC(C(=O)N2CCC3(CC2)CC(=O)Nc2ccccc2O3)C1 (centres undefined)	x	-8%	x	u	x	x	x	x
COC(=O)C1=C(C)N=C2SC=C(CC(=O)N3CCCCC3)N2C1c1ccc(Cl)cc1 (centres undefined)	u	-28%	i	u	u	u	1%	2%
O=C(CN1C(=O)NC(c2ccc(Cl)cc2)C2=C1COC2=O)Nc1ccc(F)c(Cl)c1 (centres undefined)	u	40µM*	i	u	u	u	-6%	u
COCc1nc(-c2ccc(OC3CCN(C(=O)c4nn(C)c5ccccc45)C3)cc2)no1 (centres undefined)	11µM*	u	i	u	19µM*	19µM*	0%	19µM*
COc1ccc(-n2c(=O)c3c(n2Cc2ccccc2)CN(C(=O)C2CCC(OC)CC2)CC3)cc1 (centres undefined)	1%	u	i	-6%	x	x	x	x
C=CCOC(=O)C1=C(C)N=C2SC=C(CC(=O)N3CCCC3)N2C1c1cc(OC)cc(OC)c1 (centres undefined)	10µM*	-17%	i	u	17µM*	15µM*	3%	6%
CCn1cnnc1CC1CCN(C(=O)c2cnn3c(C)c(Cc4ccccc4Cl)c(C)nc23)CC1	-2%	-23%	i	u	x	x	x	x
O=C(NCCc1noc(-c2ccccc2)n1)c1ccccc1	-15%	-27%	i	u	x	x	x	x
O=C(NCc1ccccc1)c1csc(N2CCN(c3ccc(Cl)cc3)CC2)n1	11µM*	-12%	i	u	22µM*	22µM*	0%	22µM*

Source: PubChem BioAssay
